Inhibition data for 45 molecules are collected here from PubChem BioAssay AID1986 (Sanford-Burnham Center for Chemical Genomics, 2009).

The assay in a line: cell-free HIV fusion peptide-binding blockers – biochemical, uHTS, fluorescence dequenching, primary screen (AID 1986). The following applies: 30 min, stronger effect = higher value.
Setting [1] is: measured here: repeat confirmation average inhibition, at 18.6 µM.

SMILES strings stand for the structures. In all, about 290,000 compounds went through this assay and about 890 (0.31%) were called active. No stated cut-off is given here; in the data, active means inhibition mostly above about 52% (no sharp cut-off); inactive means mostly below about 76%. What follows is part of a selection rich in actives, with near analogues and random picks from the rest.

The inhibition is the relative decrease from the control value, in per cent. `Cc1snc(SCc2cccc(Cl)c2)c1C#N`: the inhibition (at 20 µM) was -1.1% (inactive).
As to `O=C(CNC(=O)c1ccccc1F)NC1CC1`, the inhibition (at 20 µM) is -0.1% (inactive).
On the same count and under the same terms, next, `Cc1nc(SCC(=O)N2c3ccccc3Sc3ccccc32)n[nH]1`: -1.2% (inactive).
Still for that read-out and setting: next, `O=C(N/N=C/c1cc([N+](=O)[O-])ccc1O)C(O)(c1ccccc1)c1ccccc1`: 15.6% (inactive).
Turning to `CCN(CC)c1ccc2cc(/C(N)=N/NC(=O)c3cccs3)c(=O)oc2c1`, the inhibition reads like this: (at 20 µM) 99.5% (active); under setting [1], 53.8%.
For `COc1cccc(C=N[C@@H](CO)[C@@H](O)c2ccc([N+](=O)[O-])cc2)c1O`, for the setting “at 20 µM”, the inhibition was -1% (inactive).
For the molecule `CCOc1ccc(N(C(=O)c2snc(C(N)=O)c2N)C(CC)C(=O)NC2CCCC2)cc1` (stereo not given), where the note is “at 20 µM”, the inhibition was 1.8% (inactive).
On to `Cc1cc[n+](-c2[nH]c(=O)sc2/C=N/NC([S-])=Nc2ccccc2)cc1C`, for which the inhibition (at 20 µM) was 36% (inactive).
In the case of `CCN(CC)c1ccc2c(c1)oc(=O)c1c(Cl)cc(=O)oc12`, the inhibition is 106% (active) (at 20 µM) and 164% under setting [1].
Turning to `O=C1NC(=Nc2ccccc2Cl)S/C1=C\c1cccc([N+](=O)[O-])c1`, the inhibition by setting is: (at 20 µM) 75.6% (inactive); under setting [1], 29.4%.
With `CN(c1ccc(C(=O)N2CCCCC2)cc1)S(=O)(=O)c1cccs1`, the inhibition (at 20 µM) was 0.7% (inactive).
Regarding `COc1ccc(CNC(=O)Oc2ccccc2)cc1Cl`, under “at 20 µM”, the inhibition was -0.6% (inactive).
Same read-out and setting: next, `Cc1c(C(=O)OCC(=O)N(C)c2ccccc2)oc2ccccc12`: 1.2% (inactive); `Cc1ccccc1-c1cc(=O)c2c(O)cccc2o1`: -1.7% (inactive).
Turning to `COc1cc(-c2ccc(Nc3ccccc3C(=O)O)c(OC)c2)ccc1Nc1ccccc1C(=O)O`, under “at 20 µM”, the inhibition is 61% (active).
The same measure, in the same setting: next, `CCOC(=O)Cn1c(=N)n(CCOc2ccc(F)cc2)c2ccccc21`: 0% (inactive); `Cc1c(Cc2ccccc2)sc(NC(=O)/C=C/c2cccc3ccccc23)c1C(N)=O`: 3.6% (inactive).
Regarding `O=C(Cc1cccs1)N/N=C/C=C\c1ccco1`, the inhibition (at 20 µM) is 69.7% (active).
Consider `O=C(NCCCc1ccccc1)[C@@H]1Cc2ccccc2CN1`, for which the inhibition (at 20 µM) is -0.5% (inactive).
Still for that read-out and setting: next, `Cc1cc2c(n1-c1ccc(C(=O)O)cc1)CCCCC2`: 57.7% (active); `COc1cc(/C=C2\SC(=Nc3ccc(O)cc3)NC2=O)cc(OC)c1O`: -2.7% (inactive).
On the same count and under the same terms, in the case of `CN(C)CCN(C(=O)/C=C/c1cccs1)c1nc2ccc(F)cc2s1` it was -3.5% (inactive).
With `O=C(/C=C/c1ccco1)Nc1ccccc1C(=O)O`, the inhibition reads like this: (at 20 µM) 58.3% (inactive); under setting [1], 24.2%.
With `Cc1nc2c(C(=O)NCc3ccccc3Cl)c[nH]n2c(=O)c1Cl`, the inhibition (at 20 µM) is 49.3% (inactive).
`Nc1c(C(=O)N/N=C/c2cccnc2)oc2nc(-c3ccco3)cc(-c3ccco3)c12`: the inhibition runs as follows: (at 20 µM) 99.1% (inactive); under setting [1], 9.2%.
Turning to `O=C(O)C(Cc1ccccc1)N1C(=O)CCC1=O` (stereo not given), the inhibition (at 20 µM) was -1.2% (inactive).
On the same count and under the same terms, in the case of `CCOc1cc(/C=N/NC(N)=O)ccc1OCC(=O)Nc1ccc(C)c(C)c1` it was -2% (inactive); in that of `N=C1/C(=C\c2coc3ccccc3c2=O)C(=O)N=C2SC(c3ccncc3)=NN12`, 146% (inactive).
`C/C(CC(=O)Nc1ccc(Cl)c(C(F)(F)F)c1)=N\NC(=O)c1cc2ccccc2cc1O`: the inhibition (at 20 µM) is 67.3% (active).
For `Cc1ccc(-c2csc3ncnc(SCc4ccc(C(=O)O)cc4)c23)cc1`, the inhibition (at 20 µM) is 66.8% (active).
On the same count and under the same terms, in the case of `Cc1ccc(Cl)cc1N1CCN(S(=O)(=O)c2ccc3c(c2)NC(=O)C(C)C(=O)N3)CC1` (stereo not given) it was 1.3% (inactive); in that of `O=C(N/N=C/c1sc2ccccc2c1O)c1cccc2ccccc12`, 34.1% (inactive); in that of `O=C(COC(=O)c1ccc([N+](=O)[O-])s1)NC(c1ccccc1)c1ccccc1`, 0% (inactive).
Consider `Cc1ccc(C(=O)/C=C/c2ccc(-c3ccc(C)cc3)o2)cc1`, for which the inhibition (at 20 µM) was 21.5% (inactive).
For `COc1ccc2nc(Nc3sc4c(c3C(N)=O)CCCC4)sc2c1`, under “at 20 µM”, the inhibition is 17.5% (inactive).
The same measure, in the same setting: next, `C=CCOC(=O)CCC(=O)Nc1cc(OC)nc(OC)n1`: -0.6% (inactive); `Cc1ccn2c(Nc3ccccc3)c(-c3ccccn3)nc2c1`: -2.6% (inactive).
Still for that read-out and setting: in the case of `O=C(O)c1ccc(COc2ccccc2/C=C2/NC(=O)N(c3cccc(Cl)c3)C2=O)cc1` it was 53.3% (active); in that of `CCOc1ccc2c(c1)c1nnc(SCC(=O)NC3CC3)nc1n2C`, -0.7% (inactive).
Same read-out and setting: next, `Cn1nc(C(F)(F)F)cc1-c1ccc(S(N)(=O)=O)s1`: 2.8% (inactive).
As for `Cc1ccc(C)n1C(Cc1ccccc1)C(=O)O` (stereo not given), for the setting “at 20 µM”, the inhibition is 67.3% (active).
For the molecule `CSc1cccc(NC(=O)c2nnn(Cc3ccccc3)c2N)c1`, the inhibition (at 20 µM) was -1.1% (inactive).
Still for that read-out and setting: in the case of `O=C(O)CCNc1cc(N2CCN(C(=O)c3ccco3)CC2)c2noc3c2c1C(=O)c1ccccc1-3` it was 54.7% (active).
On the same count and under the same terms, in the case of `CC1=C(C#N)c2nc(N)c(C#N)c(C)c2/C1=C\c1ccc(OCC(=O)O)c(Cl)c1` it was 28% (inactive); in that of `COc1ccccc1C(=O)Nc1ccc(C2=NNC(=O)CC2C)cc1` (stereo not given), 1.5% (inactive).
